Screening data as filed in PubChem BioAssay.
Mdm2-MdmX inh – disrupts the human Mdm2-MdmX interaction. inhibition, % at 8 µM. 330,000 tested, 3% active. O15151+Q00987. SaOS-2 split-luciferase Mdm2/MdmX complementation, luminescence;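 active means inhibition of at least 50% at 8 µM in the primary screen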
Gli-Sufu antag – blocks Gli-Sufu signaling in a luciferase reporter; inhibition, % at 5 µM; 340,000 tested, 0.74% active; Sufu-KO-LIGHT fibroblasts, Gli luciferase reporter luminescence;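 active means inhibition above about 55%, limit read from the data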;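 further: 0% = DMSO-treated cells and 100% = wells with medium but no cells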
697 NFkB inh – inhibitors of the PMA/ionomycin-induced NF-kB reporter in 697 B cells; 697 B-cell NF-kB luciferase reporter, 16 h; inhibition, % at 4 µM; 330,000 tested, 0.33% active; AID 435022; in the data active means inhibition above about 35%
Jurkat NFkB inh – inhibitors of the PMA/ionomycin-induced NF-kB reporter in Jurkat cells. PMA/ionomycin-induced NF-kB luciferase reporter, luminescence. inhibition, % at 4 µM. 330,000 tested, 0.53% active; in the data active means inhibition above about 50%
CSC inhib – blocks cancer stem cells; cancer stem cell-like cells viability, luminescence; AID 2717; inhibition, % at 7.5 µM; 300,000 tested, 1.1% active; in the data active means inhibition above about 75%; inconclusive means no clear call, values can overlap the other calls; tested in HMLE shEcad cells
Beta cell apopt – blocks beta cell apoptosis. INS-1E cytokine-induced death, ATP luminescence, 48 h; percent of positive-control rescue, neutral wells zero. protection from apoptosis, % (test concentration not listed). AID 435005. 300,000 tested, 0.8% active;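 active means Every replicate reaches about 75%, or at least half do and their mean reaches it too, limit read from the data; inconclusive means At least half of replicates reach the limit but their mean does not; inactive means Under half of replicates reach the limit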;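 further: 0% = cytokine-treated negative control wells and 100% = positive control rescue; higher means more ATP so stronger rescue from cytokine killing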
Mdm2 MdmX conf – human Mdm2/MdmX binding inhibition, confirmed | luminescent assay | 10,000 tested, 55% active | inhibition, % at 8 µM | shares compounds with Mdm2-MdmX inh; in the data active means inhibition above about 40%
Full FLuc ctr – counter-screen for Mdm2/MdmX inhibitors: full-length luciferase | shares compounds with Mdm2-MdmX inh | SaOS-2 full-length luciferase counterscreen, luminescence | inhibition, % at 8 µM | 6,200 tested, 77% active | AID 504607;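 active means mean inhibition at 8 µM reaching about 37%, which flags the compound as non-specific, limit read from the data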;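 further: p53-null SaOS-2 cells with luciferase driven by a doxycycline-inducible promoter; compound on cells about two nights before reading with doxycycline added after day one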
An asterisk follows results filed as active; u = inconclusive; x = no result given. The list is not random: actives were taken first. Their share in the collection is about 4.5%.

SMILES | Mdm2-MdmX inh | Gli-Sufu antag | 697 NFkB inh | Jurkat NFkB inh | CSC inhib | Beta cell apopt | Mdm2 MdmX conf | Full FLuc ctr
N#Cc1c(N)n(Cc2ccccc2)c(=O)c2cc([N+](=O)[O-])ccc12 | 54* | -3 | -10 | -8 | 13 | -6 | 11 | x
COc1cc(-c2cc(-c3ccccc3)nc(SCC(=O)Nc3nccs3)c2C#N)cc(OC)c1OC | 51* | -5 | 20 | -8 | -2 | 13 | 26 | x
CN(C)C=Nc1ncc2c([nH]c3ccccc32)c1C#N | 72* | -48 | -22 | -15 | x | -13 | 82* | 23
C=C[C@@H]1c2ccccc2N(S(=O)(=O)c2ccc(C)cc2)[C@H](c2ccc(C(=O)OC)cc2)C1(C#N)C#N | 28 | 31 | 12 | 16 | 20 | 7 | x | x
COc1ccc(CCNC(=O)CCCOc2cc(=O)n(C)c3ccccc23)cc1OC | -13 | 3 | 10 | -2 | -11 | 1 | x | x
CSc1nc2nccc(/C=C\c3ccccc3)n2n1 | 75* | 9 | 4 | -10 | 21 | -15 | 66* | 24
O=C(CCl)N1N=C(c2cccs2)CC1c1ccco1 (stereo not given) | 100* | 1 | -55 | 0 | 56 | -38 | 99* | 53*
C[C@H](CO)N1C[C@H](C)[C@@H](CN(C)S(=O)(=O)c2ccc(F)cc2)Oc2ccc(NC(=O)Nc3ccc(C(F)(F)F)cc3)cc2C1=O | 75* | -2 | 15 | 13 | 87* | -1 | 16 | x
CC1CCN(S(=O)(=O)c2ccc(NC(=S)NC(=O)c3ccc(Cl)cc3)cc2)CC1 | 54* | 34 | -11 | 13 | 0 | 7 | 36 | 72*
Cc1ccc(NC(=O)C2CCCN2S(=O)(=O)c2ccc(-c3ccc(=O)[nH]n3)s2)c(C)c1 (stereo not given) | 13 | -6 | 7 | 6 | 3 | -2 | x | x
CC(=O)N(Cc1ccc(F)cc1)c1cccc(C)c1C | 44 | -7 | 13 | 2 | -12 | 1 | x | x
COc1ccc(/C=N/NC(=O)c2c(Br)cnn2C)c2ccccc12 | 20 | 5 | 7 | 5 | -8 | x | x | x
Cc1ccc(C(=O)c2cc([N+](=O)[O-])ccc2N2CCOCC2)cc1 | x | 32 | x | x | x | x | x | x
Brc1ccc(N/N=C(/N=Nc2nn[nH]n2)c2ccccc2)cc1 | 77* | 17 | -51 | 15 | -10 | 96* | 85* | 14
CN(C)c1ccc(C(=O)N/N=C/c2cc(Br)cc(Br)c2O)cc1 | 80* | 3 | -25 | 13 | 67 | 31 | 86* | 54*
COc1ccc2[nH]c(=O)c3c(c2c1)OC(C)(C)C=C3 | 90* | -31 | 4 | 9 | -3 | -27 | 75* | 57*
Cc1cc(CCNC=O)c(C)c2c1oc1ccccc12 | x | -38 | x | x | x | x | x | x
N=c1n(Cc2ccccc2)c2ccccc2n1CC(O)c1ccco1 (stereo not given) | 35 | -15 | -19 | 0 | 2 | -2 | x | x
Cc1ccc(-c2c3c(nc4sc(C(N)=O)c(N)c24)CCC3)cc1 | 56* | -1 | -27 | -36 | -8 | -42 | 55* | 47*
COc1cccc(/C=N/NC(=O)c2cccc(N3CCCC3=O)c2)c1 | 17 | -114 | -56 | -31 | -4 | 8 | x | x
O=C(Nc1nc2ccccc2n1CCOc1ccc(Cl)cc1)c1ccco1 | 67* | -3 | -14 | 7 | 24 | 48 | 50* | 72*
C[C@@H]1NS(=O)(=O)[C@H]2C[C@@H]3C=C[C@]2(O3)[C@H]1OC(=O)Nc1ccc(C(F)(F)F)cc1[N+](=O)[O-] | -19 | -7 | 16 | 6 | -10 | -7 | x | x
COc1ccc2nc(NC(=O)CSc3nnnn3C3CCCCC3)sc2c1 | 7 | 4 | 20 | 5 | 11 | -3 | x | x
NS(=O)(=O)c1ccc(N/N=C/c2cn(-c3ccccc3)nc2-c2cccs2)c([N+](=O)[O-])c1 | 96* | 6 | -7 | -26 | 96* | 108* | 15 | x
CCN(C(=O)c1ccc(Cl)c(S(=O)(=O)Nc2c(C)n(C)n(-c3ccccc3)c2=O)c1)c1ccccc1 | 12 | -6 | 0 | -4 | -16 | 10 | x | x
SMILES | Mdm2-MdmX inh | Gli-Sufu antag | 697 NFkB inh | Jurkat NFkB inh | CSC inhib | Beta cell apopt | Mdm2 MdmX conf | Full FLuc ctr
CCOc1cccc(CNCCO)c1OCc1ccc(Cl)cc1 | -9 | 7 | -28 | -17 | 11 | 3 | x | x
CC(C)COC(=O)N1C[C@H](O)C[C@H]1C(=O)Nc1ccc(Cl)cc1 | 6 | 20 | 13 | -20 | -6 | -5 | x | x
Clc1ccc(CSc2ccc(-c3ccccn3)nn2)cc1 | 60* | -45 | -38 | -44 | 127* | 84* | 60* | 43*
Cc1cccc(CN2CCN(C(=O)CCl)CC2)c1 | 64* | -1 | 3 | -1 | 9 | -7 | 18 | x
CC(C(=O)O)N(c1ccccc1Cl)S(C)(=O)=O (stereo not given) | 10 | -1 | -13 | 8 | -12 | -4 | x | x
Cc1cccc(NC(=O)COC(=O)Cc2cccs2)c1C | 6 | -3 | 16 | 8 | -6 | x | x | x
COC(=O)c1sc2nc(SCC(=O)N(C)c3ccccc3)n(N)c(=O)c2c1C | 56* | 15 | 8 | 11 | 26 | 15 | 8 | x
NC(=O)C1CCCN(C(=O)CN2C(=O)NC(c3ccccc3)(c3ccccc3)C2=O)C1 (stereo not given) | 0 | 2 | 14 | 9 | x | x | x | x
CN(c1ncnc(N)c1[N+](=O)[O-])C1CCCCC1 | 80* | -15 | -18 | 22 | -9 | -26 | 82* | 51*
COc1ccccc1-c1cc(C(F)(F)F)nc(S(C)(=O)=O)n1 | 97* | -1 | -14 | -21 | 85* | 2 | 79* | 53*
COC(=O)c1ccccc1NC(=O)CN1CCC(C(=O)c2ccc3c(c2)OCCO3)CC1 | 62* | 2 | -9 | 5 | 1 | -2 | 60* | 99*
NS(=O)(=O)c1cccc(NC(=O)CN2C(=O)C(=O)N(Cc3ccccc3)C2=O)c1 | -5 | 7 | 16 | 9 | -3 | 1 | x | x
OCCNCc1c(OCc2ccc(Cl)cc2)ccc2ccccc12 | 53* | 1 | 9 | 27 | 20 | 9 | 41* | 70*
CN(C(=O)CN(C)S(=O)(=O)c1ccc(F)cc1)c1c(N)n(Cc2ccccc2)c(=O)[nH]c1=O | 13 | -11 | 0 | 4 | 12 | -4 | x | x
CN(C)c1ccc(-n2cccc2/C=C/[N+](=O)[O-])cc1 | 65* | x | 17 | 0 | 87* | 21 | 34 | x
Cn1cnc([N+](=O)[O-])c1S(=O)(=O)c1cccc(Cl)c1 | 68* | -2 | -9 | 9 | 33 | -20 | 34 | 21
CCCN(CCC)CCCNC(=S)Nc1ccc2nc(N3CCCC3)cc(C)c2c1 | 78* | 29 | -15 | 2 | 1 | 12 | 45* | 63*
CCN(C(=O)COC(=O)CCc1ccccc1)c1ccccc1 | 13 | -20 | -4 | -5 | -10 | -7 | x | x
